Measurements reported in PubChem BioAssay (Tox21).
Inconclusive results are not listed. Calls of active or inactive are those of the source. Calls come from the whole dose curve; as a rule, active = well fitted activation curve with a large enough effect in the repeat runs; inconclusive = weak or mixed curves; inactive = no such curve, though single readings can be large or run the other way.

molecular target: Aryl hydrocarbon receptor (Homo sapiens) (UniProt P35869); experiment: qHTS assay to identify small molecule that activate the aryl hydrocarbon receptor (AhR) signaling pathway (AID 743085); conditions: HepG2 AhR-luc (HG2L7.5c1), luciferase, 24 h; series mostly up to 70.3 µM; activation: at the top concentration;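 note: HG2L7.5c1 human HepG2 liver cells with stably integrated DRE-driven firefly reporter; nearly all actives have a fitted effect of over 15% in size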
Sequence (P35869 whole entry, looked up): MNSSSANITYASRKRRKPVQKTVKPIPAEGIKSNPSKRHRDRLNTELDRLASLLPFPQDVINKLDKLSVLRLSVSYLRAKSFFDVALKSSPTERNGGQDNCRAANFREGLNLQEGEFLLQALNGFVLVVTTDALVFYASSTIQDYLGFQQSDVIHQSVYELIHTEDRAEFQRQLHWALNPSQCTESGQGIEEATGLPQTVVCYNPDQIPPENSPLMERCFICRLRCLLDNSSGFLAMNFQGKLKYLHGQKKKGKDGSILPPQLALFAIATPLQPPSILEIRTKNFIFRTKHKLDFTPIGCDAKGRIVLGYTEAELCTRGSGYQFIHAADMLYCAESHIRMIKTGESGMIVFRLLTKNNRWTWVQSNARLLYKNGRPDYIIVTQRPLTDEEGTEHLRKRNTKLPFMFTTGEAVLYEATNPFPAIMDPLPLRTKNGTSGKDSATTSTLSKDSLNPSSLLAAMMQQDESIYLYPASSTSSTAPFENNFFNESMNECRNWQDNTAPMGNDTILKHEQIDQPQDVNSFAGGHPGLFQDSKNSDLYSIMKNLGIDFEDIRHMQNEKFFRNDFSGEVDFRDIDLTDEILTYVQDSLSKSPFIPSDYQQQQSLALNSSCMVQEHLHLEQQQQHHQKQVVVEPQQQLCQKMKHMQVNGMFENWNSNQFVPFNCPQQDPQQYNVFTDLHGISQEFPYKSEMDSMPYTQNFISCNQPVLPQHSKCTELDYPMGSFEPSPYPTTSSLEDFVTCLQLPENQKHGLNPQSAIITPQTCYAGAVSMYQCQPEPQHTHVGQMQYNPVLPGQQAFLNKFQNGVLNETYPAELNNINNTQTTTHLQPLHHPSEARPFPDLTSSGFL
Source text: U.S. Tox21 Program National Center for Advancing Translational Sciences [NCATS] NIH Chemical Genomics Center [NCGC] U.S. Environmental Protection Agency [EPA] National Institutes of Environmental Health Sciences [NIEHS] National Toxicology Program [NTP] U.S. Food and Drug Administration [FDA] Tox21 Assay overview: The Aryl hydrocarbon Receptor (AhR), a member of the family of basic helix-loop-helix transcription factors, is crucial to adaptive responses to environmental changes. AhR mediates cellular responses to environmental pollutants such as aromatic hydrocarbons through induction of phase I and II enzymes but also interacts with other nuclear receptor signaling pathways. A cell based HepG2-AhR-luc assay (HG2L7.5c1 cell line, developed by Dr. Michael S. Denison, University of California at Davis, was used to assess the activation of AhR. HepG2 (human hepatocellular carcinoma) cells were stably transfected with an Ah receptor-responsive firefly luciferase reporter gene plasmid containing 20 dioxin responsive elements and luciferase reporter gene. Increased luciferase activity can be used to identify the compounds that induce AhR activation.
Tox21 Assay Protocol Summary: 4000 cells in 5 uL/well were dispensed into white wall/solid bottom 1536-well plates using a Multidrop Combi (Thermo Fisher Scientific Inc., Waltham, MA) dispenser. After the assay plates were incubated at 37C for 5 h, 23 nL of compound or DMSO vehicle was transferred to the assay plates by a pintool station (Kalypsys, San Diego, CA). The plates were incubated at 37C for 24 hr. After 1 ul/well of CellTiter-Fluor reagent (Promega, Madison, WI) was added into the assay plates using a Flying Reagent Dispenser (FRD) (Aurora Discovery, CA), the assay plates were incubated at 37C for 30 min. The fluorescence intensity in the plates was measured using a ViewLux plate reader (PerkinElmer, Shelton, CT), followed by the addition of 4 uL of ONE-Glo Luciferase Assay reagent (Promega) using an FRD (Aurora Discovery). After the assay plates were incubated at room temperature for 30 min, luminescence intensity was measured using a ViewLux plate reader (Perkin Elmer).
% is set by controls: 0 for no effect and ±100 for the full control effect.

Row | Compound | activation | Potency
1 | CCCC(=O)OCCC(C)CCC=C(C)C (stereo not given) | -0.272% (inactive) | 
2 | Nc1nnnn1-c1ccccc1 | -2.06% (inactive) | 
3 | O=C(O)CSCC(=O)NC1CCSC1=O (stereo not given) | 0.434% (inactive) | 
4 | CCc1occc(=O)c1O | 5.08% (inactive) | 
5 | CC(C)=CCC/C(C)=C/COC=O | -0.783% (inactive) | 
6 | Cc1c(Cl)cccc1Cl | 3.58% (inactive) | 
7 | CCCCCCCCCOC(=O)c1ccccc1C(=O)OCCCCCCCCC | -1.39% (inactive) | 
8 | CC(N)CCCC(C)(C)O (stereo not given) | -1.65% (inactive) | 
9 | CC(C)Nc1ccccc1 | -2.11% (inactive) | 
10 | C[C@@H](O)C(=O)O | -0.332% [at 95 µM] (inactive) | 
11 | [O]=[Mo](=[O])=[O] | -2.14% [at 32.5 µM] (inactive) | 
12 | CCCCOCCOC(=O)COc1ccc(Cl)cc1Cl | 2.38% (inactive) | 
13 | CCCCCC/C=C/C(=O)OC | -0.144% (inactive) | 
14 | Cn1nnc2c(C(N)=O)ncn2c1=O | -3.29% (inactive) | 
15 | C=C(C)C1CC=C(C)C(=O)C1 (stereo not given) | -0.509% (inactive) | 
16 | CCOCCOCC | -1.32% [at 95 µM] (inactive) | 
17 | C=CCCCCCCCC | -2.46% [at 95 µM] (inactive) | 
18 | C=CC/C=C/C | -1.22% [at 95 µM] (inactive) | 
19 | CO/N=C(/C(=O)N[C@@H]1C(=O)N2C(C(=O)[O-])=C(C[n+]3ccn4ncccc43)CS[C@H]12)c1nsc(N)n1 |  | inactive
20 | CCC(C)C(=O)OCCc1ccccc1 (stereo not given) | -1.27% (inactive) | 

Row | Compound | activation | Potency
21 | Cc1ccc(C(C)NC(=O)[C@@H](NC(=O)OC(C)C)C(C)C)cc1 (stereo not given in full) | 0.0638% (inactive) | 
22 | C[Si]1(C)O[Si](C)(C)O[Si](C)(C)O[Si](C)(C)O[Si](C)(C)O1 | -1.58% (inactive) | 
23 | CC(C)(CO)C(O)C(=O)NCCCO (stereo not given) | -0.889% (inactive) | 
24 | NCC1(Cc2noc(=O)[nH]2)CCCCC1 | 2.03% (inactive) | 
25 | COC(=O)c1cc(Cl)cc(Cl)c1 | -0.371% (inactive) | 
26 | CCOc1cccc(N)c1 | 5.79% (inactive) | 
27 | O=Cc1cc2ccccc2o1 | -0.568% (inactive) | 
28 | CCC(=O)CC | -1.66% (inactive) | 
29 | CCCCSCCCC | 0.695% (inactive) | 
30 | O=C(O)c1cc2ccccc2nc1C(=O)O | 4.86% (inactive) | 
31 | CN(C)CCOC(=O)C(c1ccccc1)C1(O)CCCC1 (stereo not given) | -1.49% (inactive) | 
32 | CC1CCc2c(N3CCC(O)CC3)c(F)cc3c(=O)c(C(=O)O)cn1c23 (stereo not given) | -0.88% (inactive) | 
33 | Cn1c(=O)c2c(ncn2CCO)n(C)c1=O | 9.36% (inactive) | 
34 | CN(C)CCN(C)CCO | -0.217% (inactive) | 
35 | CC(=O)Nc1ccc(OC(=O)c2ccccc2OC(C)=O)cc1 | -2.06% (inactive) | 
36 | CC/C=C\CCOC(=O)c1ccccc1O | -1.06% (inactive) | 
37 | CN(C)C(C)(C)CO | -0.294% (inactive) | 
38 | CC(=O)O[Si](C)(OC(C)=O)OC(C)=O | -0.276% [at 95 µM] (inactive) | 
39 | CCCCCCCCCCCCCCCCCC#N | -0.126% [at 95 µM] (inactive) | 
40 | CC(C)NCC(O)c1ccc2ccccc2c1 (stereo not given) | -1.49% (inactive) | 
